Shown are actives, neighbours in structure and some others; about 21% of the full set was active somewhere.
Pf growth 96h – Primary qHTS for delayed death inhibitors of the malarial parasite plastid, 96 hour incubation. P. falciparum luciferase reporter growth, 96 h. Potency, µM (highest dose often 28.7 µM), actives largely listed as inhibitors. 320,000 tested, 6.9% active. AID 504834, 2011
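96 h incubation, 37 C, 5% CO2, of luciferase-reporter P. falciparum-infected RBCs (2% hematocrit, 0.05% parasitemia final) with test compounds; endpoint luminescence.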
HCV inhibitor – qHTS Assay for Inhibitors of Hepatitis C Virus (HCV); Huh7.5.1 HCVcc-Cre infection, luciferase reporter, 44 h; Potency, µM (top dose mostly 41.8 µM), most hits filed as inhibitors; 340,000 tested, 3.4% active; AID 651820, 2012
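A cell-based infection assay in which seeded cells (1,000 per well) receive test compound after 4 h, are inoculated with HCVcc-Cre at approximately 0.5 moi, and are incubated 44 h before luminescence detection.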
Shiga toxin inh – A qHTS for Small Molecule Inhibitors of Shiga Toxin; Vero cells, Shiga toxin protein synthesis inhibition reporter; 290,000 tested, 9.2% active; inhibition, % at 38.7 µM; in the data active = inhibition mostly above about 28%, no sharp cut-off; inactive = mostly below about 43%
CHX counter – Cycloheximide Counterscreen for Small Molecule Inhibitors of Shiga Toxin; cell reporter, cycloheximide protein synthesis inhibition counterscreen; max response, %; 300,000 tested, 12% active; AID 2314, 2010; in the data active = max response mostly above about 13%, no sharp cut-off; inactive = mostly below about 14%; also: read at 38.3 µM for the half of the compounds with a filed dose
AMA1 RON2 block – qHTS for Inhibitors of AMA1-RON; Towards Development of Antimalarial Drug Lead: Primary Screen. 360,000 tested, 0.2% active. AlphaScreen AMA1-biotinylated RON2 peptide binding. Plasmodium falciparum AMA1 (3D7) - RON2 peptide interaction. Potency, µM (highest dose often 58.2 µM), hits mostly inhibitors; also: nearly all actives have a fitted effect of over 45% in size
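AMA1 (3D7) with his tag at 25 nM final met compounds first, then biotinylated RON2 peptide at 25 nM; detection used donor plus acceptor beads, 10 µg/mL apiece, read by AlphaScreen after 30 min at room temperature.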
Pf growth 48h – Primary qHTS for delayed death inhibitors of the malarial parasite plastid, 48 hour incubation; AID 504832, 2011; 310,000 tested, 5.9% active; Potency, µM (highest dose often 28.7 µM), hits mostly inhibitors; P. falciparum luciferase growth in erythrocytes, 48 h
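Compounds are pin-transferred into medium, infected erythrocytes (2% hematocrit, 0.1% parasitemia final) are added, and plates sit one parasite generation at 37 C in 5% CO2. Detection reagent is then added and luminescence measured.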
Large screens that a line does not name were inactive. Unless noted, calls follow the shape of the dose curve; as a rule, active = well fitted curve in the direction sought with a large enough effect; inconclusive = small, poorly fitted or top-dose-only effect, or another doubt; inactive = no such curve, though single readings can be large; an effect the other way counts as inactive or inconclusive.

CN1CCC(N(C)S(=O)(=O)c2ccc(NC(=O)COc3ccc(Cl)cc3)cc2)CC1	Pf growth 96h 4.1µM, HCV inhibitor 13µM, Pf growth 48h 8.3µM (no result: Shiga toxin inh, CHX counter)
COc1ccc(-c2csc(N3CCN(c4cc5c(cc4Cl)nc(-c4ccncc4)n5CCOCCO)CC3)n2)cc1	Pf growth 96h 3.7µM, Pf growth 48h inconclusive
Cc1cc2cc(C#N)c(N3CCOCC3)nc2cc1Cl	Pf growth 96h inconclusive
COc1cccc(-c2cc(C(F)(F)F)nc(-n3cncn3)n2)c1	Pf growth 96h inconclusive
O/N=C/c1ccc(OCc2ccccc2)c(Cl)c1	Shiga toxin inh 76, CHX counter 37
CSc1ccc(Cl)c(C(=O)Nc2nccs2)c1	Pf growth 48h inconclusive
Cc1cc2nc(-c3ccc(SCC(=O)NC(C)C)nc3)[nH]c2cc1C	Shiga toxin inh active, CHX counter 45, Pf growth 48h inconclusive (no result: HCV inhibitor, AMA1 RON2 block)
COC(=O)C1CN(C(=O)C(C)Oc2ccccc2Cl)c2ccccc2O1 (stereo unspecified)	Pf growth 48h inconclusive
CC1CCCN(c2nc3nonc3nc2N2CCCC(C)C2)C1 (stereo unspecified)	Pf growth 48h 10µM
COc1ccccc1C(=O)NCCC(=O)NC1CCC(C)CC1 (stereo unspecified)	none (no result: Shiga toxin inh, CHX counter)
COc1cc(C(=O)OC2CCOC2=O)cc(Cl)c1OC (stereo unspecified)	none
O=C(Nc1nc(-c2ccccc2)cs1)c1ccc2c(=O)n3c(nc2c1)CCCCC3	Pf growth 96h inconclusive, HCV inhibitor 2.51µM
Cc1ccccc1C(NC(=O)C1CCN(Cc2ccc(Oc3ccccc3)cc2)CC1)c1ccsc1 (stereo unspecified)	none (no result: Pf growth 96h, HCV inhibitor, Shiga toxin inh, CHX counter, Pf growth 48h)
COC(=O)[C@]1(Cc2ccccc2)N[C@H](CN(C)S(=O)(=O)c2ccc(-c3ccccc3)cc2)[C@@H]2C(=O)N(C)C(=O)[C@@H]21	none (no result: Pf growth 96h, Shiga toxin inh, CHX counter, Pf growth 48h)
COCCCN1C(=O)C(=O)/C(=C(/O)c2ccc(S(=O)(=O)N3CCCCC3)cc2)C1c1ccc(OC)cc1 (stereo unspecified)	none
Cc1ccc(N(C)S(=O)(=O)c2cccc(C(=O)Nc3ccc(C)cn3)c2)cc1	Pf growth 96h 5.2µM, HCV inhibitor inconclusive, Pf growth 48h 2.1µM (no result: Shiga toxin inh, CHX counter)
C/C(=N\N1CCN(c2ccccc2)CC1)c1ccc(O)cc1	Shiga toxin inh 45, CHX counter 24
O=C(CC1NCCc2ccccc21)Nc1ccccc1 (stereo unspecified)	Shiga toxin inh 35, CHX counter 24
CCOC(=O)C1(Cc2ccccc2C#N)CCCCC1=O (stereo unspecified)	none (no result: Pf growth 96h, Shiga toxin inh, CHX counter, Pf growth 48h)
Cc1ccc(S(=O)(=O)N(C)c2ccc(C(=O)N(C)Cc3nc4ccccc4c(=O)[nH]3)cc2)cc1	Pf growth 96h 5.9µM, Pf growth 48h 12µM (no result: Shiga toxin inh, CHX counter)
O=C(O)c1cc(N/N=C/c2c[nH]c3ccccc23)ccc1Cl	Shiga toxin inh active, CHX counter 58
COC(=O)c1cc(OC)c(OC)cc1NC(=O)c1ccc(OC)cc1	none
COc1ccccc1NC(=O)CSc1nc(O)cc(=O)n1C	none (no result: Pf growth 96h)
COc1ccccc1OCCCC(=O)Nc1nnc(C2CCCO2)s1 (stereo unspecified)	none
O=C(NCc1ccc(Cl)cc1)c1noc2c1CCCC2	Pf growth 96h inconclusive, Shiga toxin inh 40, CHX counter 25
COc1ccc(N=C2C(=Nc3ccc(OC)cc3)N(c3ccc(N(C)C)cc3)C(=S)N2c2ccc(OC)cc2)cc1	HCV inhibitor 1.1µM (no result: Pf growth 96h)
CC(=O)c1cccc(CN2CCCC(CCC(=O)NCc3ccccc3F)C2)c1 (stereo unspecified)	Pf growth 96h inconclusive
COc1ccc(OC)c(NC2c3ncccc3C(=O)N2Cc2ccco2)c1 (stereo unspecified)	none
Cn1nc(-c2ccc(Cl)cc2)cc1NC(=O)Nc1ccccc1	Shiga toxin inh 66, CHX counter 31
N#C/C(=N\Nc1ccc(Cl)cc1)C(=N)N1CCCCC1	Shiga toxin inh active
O=C(Nc1ccccc1)c1ccccc1N=Cc1cccc(O)c1	Pf growth 48h inconclusive

Screening data from PubChem.
